The values that follow come from the supplement of paper PMC10037445.

For assay [1], the system named is RAW-Dual. Nature of the assay: IRF Lucia reporter activity, fold change vs agonist alone; cytotoxicity flag (confluency mask): not cytotoxic; higher = enhanced IRF activity. The method, boiled down:
(§1)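 After 50 nL of library stock was delivered by pin tool to RAW-Dual macrophages (50,000 cells/well, DMEM, 384-well plates), a PRR agonist was added 1 h later and the plates were kept at 37 °C, 5% CO2. Twenty hours later, IRF was read from supernatant by QuantiLuc luminescence and NF-κB by QuantiBlue absorbance at 620 nm. Reporter activity is stated as fold change over agonist-alone wells. Wells with IncuCyte confluency under 70% of agonist controls in both mask sets were counted as cytotoxic.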

The subject of assay [2] is RAW-Dual. Nature of the assay: IRF Lucia reporter activity, fold change vs agonist alone; higher = enhanced IRF activity. Particulars: library stock concentration (final ~1000-fold dilution): 10 mM, agonist: MPLA (TLR4) […]. Put shortly:
as §1

The test system of assay [3] is RAW-Dual. Nature of the assay: IRF Lucia reporter activity, fold change vs agonist alone; cytotoxicity flag (confluency mask): cytotoxic (confluency <70% of control); higher = enhanced IRF activity. The method, boiled down:
as §1

Where [4] appears, read: agonist: 3'3'-cGAMP (STING) 10 ug/mL.
Where [5] appears, read: cytotoxicity flag (confluency mask): not cytotoxic.
Where [6] appears, read: cytotoxicity flag (confluency mask): cytotoxic (confluency <70% of control).

Several values for one entry are separate records, joined by “and”; a condition that tells them apart may be missing. Equal entries are not always repeated. ± gives the standard deviation of the averaged measurements. In all, about 2,900 compounds were measured (“IRF Lucia reporter activity, fold change vs agonist alone”: median about 0.9, highest 2% from about 2.8 on). For the sample, the highest values were picked, then their nearest neighbours and some compounds at random.

Regarding `CC(NC(=O)c1c(N)nn2cccnc12)c1cc2cccc(C#Cc3cnn(C)c3)c2c(=O)n1-c1ccccc1` (centres undefined) (library stock concentration (final ~1000-fold dilution): 10 mM), the “IRF Lucia reporter activity” value in assay [1] (setting [4]) stood at 0.813; in assay [1] (agonist: LPS (TLR4) 0.1 ug/mL), 1.14.

On to `CC(Nc1ncnc(N)c1C#N)c1cc2cccc(-c3ccc(=O)n(C)c3)c2c(=O)n1C(C)C` (centres undefined) (library stock concentration (final ~1000-fold dilution): 10 mM), for which the “IRF Lucia reporter activity” value in assay [1] (setting [4]) turned out to be 1.14; in assay [1] (agonist: LPS (TLR4) 0.1 ug/mL), 8.45.

As for `CC(Nc1ncnc2[nH]cnc12)c1cc2cccc(Cl)c2c(=O)n1-c1ccccc1` (centres undefined), in assay [2] (setting [5]), the “IRF Lucia reporter activity” value came out at 1.42.

`CC(Nc1ncnc(N)c1C#N)c1cc2cccc(-c3ccc(=O)n(C)c3)c2c(=O)n1C(C)C` (centres undefined): in assay [2] (setting [5]), the “IRF Lucia reporter activity” value was found to be 7.07.

On to `Cl.Fc1ccc(C2CCNCC2COc2ccc3c(c2)OCO3)cc1` (centres undefined), for which, in assay [2] (setting [5]), the “IRF Lucia reporter activity” value was 1.35.

Regarding `Cl.Fc1ccc(C2CCNCC2COc2ccc3c(c2)OCO3)cc1` (centres undefined) (library stock concentration (final ~1000-fold dilution): 10 mM), the “IRF Lucia reporter activity” value in assay [1] (setting [4]) is 0.928; in assay [1] (agonist: LPS (TLR4) 0.1 ug/mL) it was 1.02.

Consider `OCC1=CC(O)C2C=COC(OC3OC(CO)C(O)C(O)C3O)C12` (centres undefined), for which the “IRF Lucia reporter activity” value in assay [2] (setting [5]) was 1.01.

As to `OCC1=CC(O)C2C=COC(OC3OC(CO)C(O)C(O)C3O)C12` (centres undefined) (library stock concentration (final ~1000-fold dilution): 10 mM), the “IRF Lucia reporter activity” value is 1.05 in assay [1] (setting [4]) and 1.37 in assay [1] (agonist: LPS (TLR4) 0.1 ug/mL).

In the case of `OCc1c[nH]c2ccccc12` (library stock concentration (final ~1000-fold dilution): 10 mM), the “IRF Lucia reporter activity” value in assay [1] (setting [4]) was 0.803 and 0.565; in assay [1] (agonist: LPS (TLR4) 0.1 ug/mL), 0.839 and 0.758.

On to `OCc1c[nH]c2ccccc12`, for which the “IRF Lucia reporter activity” value in assay [2] (setting [5]) is 1.07 ± 0.022.

Consider `c1ccc2c(CCNc3ccc(Nc4ccncc4)cc3)c[nH]c2c1`, for which, in assay [2] (setting [5]), the “IRF Lucia reporter activity” value turned out to be 2.97.

On to `O=C(O)CCc1c[nH]c2ccccc12` (library stock concentration (final ~1000-fold dilution): 10 mM), for which the “IRF Lucia reporter activity” value stood at 0.921 in assay [1] (setting [4]) and 1.18 in assay [1] (agonist: LPS (TLR4) 0.1 ug/mL).

Regarding `c1ccc2c(CCNc3ccc(Nc4ccncc4)cc3)c[nH]c2c1` (library stock concentration (final ~1000-fold dilution): 10 mM), the results for the “IRF Lucia reporter activity” value in assay [1] (setting [4]) and in assay [1] (agonist: LPS (TLR4) 0.1 ug/mL) were 0.706 and 0.612, respectively.

Consider `CN1CC2c3ccccc3Oc3ccc(Cl)cc3C2C1.O=C(O)/C=C\C(=O)O` (centres undefined), for which, in assay [2] (setting [6]), the “IRF Lucia reporter activity” value was found to be 1.95.

On to `CN1CC2c3ccccc3Oc3ccc(Cl)cc3C2C1.O=C(O)/C=C\C(=O)O` (centres undefined) (library stock concentration (final ~1000-fold dilution): 10 mM), for which the “IRF Lucia reporter activity” value in assay [3] (setting [4]) came to 0.746; in assay [3] (agonist: LPS (TLR4) 0.1 ug/mL) it was 0.716.

With `O=[N+]([O-])c1ccc(Sc2cccc[n+]2[O-])c2nonc12` (library stock concentration (final ~1000-fold dilution): 10 mM), the “IRF Lucia reporter activity” value in assay [3] (setting [4]) amounted to 0.262; in assay [3] (agonist: LPS (TLR4) 0.1 ug/mL), 0.0128.

Take `C#CCN(C)CCCOc1ccc(Cl)cc1Cl.Cl`: the “IRF Lucia reporter activity” value in assay [2] (setting [5]) was determined as 1.12.

As to `C#CCN(C)CCCOc1ccc(Cl)cc1Cl.Cl` (library stock concentration (final ~1000-fold dilution): 10 mM), the results for the “IRF Lucia reporter activity” value in assay [1] (setting [4]) and in assay [1] (agonist: LPS (TLR4) 0.1 ug/mL) were 1.06 and 1.19, respectively.

Take `O=C(Nc1cc(C(F)(F)F)cc(C(F)(F)F)c1)c1cc(Cl)ccc1O`: the “IRF Lucia reporter activity” value in assay [2] (setting [6]) turned out to be 3.54 ± 1.7.

For `CC12C=CC(=O)NC1CCC1C2CCC2(C)C(C(=O)Nc3cc(C(F)(F)F)ccc3C(F)(F)F)CCC12` (centres undefined), in assay [2] (setting [5]), the “IRF Lucia reporter activity” value was 1.08.

On to `CC12C=CC(=O)NC1CCC1C2CCC2(C)C(C(=O)Nc3cc(C(F)(F)F)ccc3C(F)(F)F)CCC12` (centres undefined) (library stock concentration (final ~1000-fold dilution): 10 mM), for which the “IRF Lucia reporter activity” value in assay [1] (setting [4]) is 1.22; in assay [1] (agonist: LPS (TLR4) 0.1 ug/mL), 1.38.

For `CC(ONC(=O)c1cc(C(F)(F)F)cc(C(F)(F)F)c1)C(=O)Nc1ccc(Cl)cc1` (centres undefined) (library stock concentration (final ~1000-fold dilution): 10 mM), the “IRF Lucia reporter activity” value in assay [1] (setting [4]) and in assay [1] (agonist: LPS (TLR4) 0.1 ug/mL) was 0.52 throughout.

Take `O=C(Nc1cc(C(F)(F)F)ccc1N1CCCCC1)c1ccncc1` (library stock concentration (final ~1000-fold dilution): 10 mM): the figures for the “IRF Lucia reporter activity” value in assay [1] (setting [4]) and in assay [1] (agonist: LPS (TLR4) 0.1 ug/mL) were 1.05 and 0.874, respectively.

On to `O=C(Nc1cc(C(F)(F)F)cc(C(F)(F)F)c1)c1cc(Cl)ccc1O` (library stock concentration (final ~1000-fold dilution): 10 mM), for which the “IRF Lucia reporter activity” value in assay [3] (setting [4]) was 0.03 and 0.0207; in assay [3] (agonist: LPS (TLR4) 0.1 ug/mL), 3.59 and 3.92.

Take `O=C(Nc1ccc([N+](=O)[O-])cc1Cl)c1cc(Cl)ccc1O`: the “IRF Lucia reporter activity” value in assay [2] (setting [5]) amounted to 0.899.

In the case of `O=C(Nc1ccc([N+](=O)[O-])cc1Cl)c1cc(Cl)ccc1O` (library stock concentration (final ~1000-fold dilution): 10 mM), the “IRF Lucia reporter activity” value in assay [1] (setting [4]) was 0.354; in assay [1] (agonist: LPS (TLR4) 0.1 ug/mL), 2.53.

As for `O=C(Nc1cc(C(F)(F)F)ccc1C(F)(F)F)c1cc(Br)ccc1O` (library stock concentration (final ~1000-fold dilution): 10 mM), the figures for the “IRF Lucia reporter activity” value in assay [3] (setting [4]) and in assay [3] (agonist: LPS (TLR4) 0.1 ug/mL) were 0.0368 and 4.46, respectively.

For `O=C(Nc1cc(C(F)(F)F)ccc1N1CCCCC1)c1ccncc1`, in assay [2] (setting [5]), the “IRF Lucia reporter activity” value is 1.18.
